This is one part of the list. Active and inactive are the calls of the source. Cut-off read from the data, not from the text of the source: active = activation above about 33%; inactive = the rest.

The values below come from PubChem BioAssay AID1649 (The Scripps Research Institute Molecular Screening Center, 2009).

The experiment is described as follows: NPY-Y2 potentiators or agonists, counter-screen for NPY-Y1 potentiator project, cell-based, fluorescence (AID 1649). The following applies: HEK293-CNG cells, membrane-potential fluorescence (FLIPR), 1536-well; at 3.6 µM; hits give high values. (Counterscreens check selectivity or assay interference.)
Consider `CCn1c2ccccc2c2cc(NC(=O)Nc3ccc([N+](=O)[O-])cc3C)ccc21`, for which the activation was 20.9% (inactive).

Consider `COCCn1nnnc1C(c1ccccc1Cl)N1CCN(c2ccccc2OC)CC1` (stereo unspecified), for which the activation was -5.69% (inactive).

As for `CN1C(=O)c2ccccc2C(C(=O)NCCCN2CCCC2)C1c1c[nH]c2ccccc12` (stereo unspecified), the activation was -3.74% (inactive).

As to `Cc1cccc(OCC(O)CN2CCN(CCN3C(=O)c4cccc5cccc(c45)C3=O)CC2)c1C` (stereo unspecified), the activation was 49.7% (active).

For `CSc1nc(-c2ccco2)nn1C(=O)c1ccccc1Cl`, the activation was 18.9% (inactive).

On to `N#Cc1ccc(C(=O)Nc2nc(-c3cccs3)c(C(=O)C(F)(F)F)s2)cc1`, for which the activation is -11.7% (inactive).

For the compound `COC(=O)c1ccc(NC(=O)CN(c2ccc(C)cc2)S(=O)(=O)c2c(C)n[nH]c2C)cc1`, the activation is 27.7% (inactive).

Regarding `O=[N+]([O-])c1cc(Cl)cc(/C=N/NC(=S)Nc2cc(S(=O)(=O)N3CCOCC3)ccc2Cl)c1O`, the activation was 64.8% (active).

For `CC1=C/C(=N\OS(=O)(=O)c2ccccc2)C=CC1=O`, the activation is 35.6% (active).

As to `O=C1/C(=C/c2coc3ccc(O)cc3c2=O)SC(=S)N1c1ccccc1`, the activation is 17.4% (inactive).

Turning to `Cc1ccccc1NCC(=O)N/N=C\c1ccc([N+](=O)[O-])s1`, the activation was 26.6% (inactive).

As to `O=C(c1cccs1)N1CCN(C(=O)N2CCOCC2)CC1`, the activation was -5.13% (inactive).

Take `O=C(Nc1ccccc1C(F)(F)F)c1cc(-c2ccc(O)cc2)on1`: the activation was -13.4% (inactive).

Take `O=C(Nc1ccc2c(c1)CCC2)c1cccc(S(=O)(=O)Nc2ccccc2Cl)c1`: the activation is -2.29% (inactive).

In the case of `COC(=O)c1sc(-c2ccc(C(C)(C)C)cc2)cc1NC(=O)/C=C/C(=O)O`, the activation is 26.2% (inactive).

Turning to `CC(=O)c1ccc(NC(=O)C2CC(=O)Nc3nc4ccccc4n32)cc1` (stereo unspecified), the activation was 22.9% (inactive).
